For 40 compounds, Potency and viability change, negative = cytotoxic results are on record in PubChem BioAssay (Tox21).

Results filed as inconclusive are left out. Where a call stands in place of a potency, no number is given. Calls of active or inactive are those of the source. Calls come from the whole dose curve; as a rule, active = well fitted cell-killing curve with a large enough effect in the repeat runs; inconclusive = weak or mixed curves; inactive = flat fitted curve, though single readings scatter.

The nature of the experiment: qHTS assay to identify small molecule antagonists of the estrogen related receptor (ERR) signaling pathway from Tox21 library - cell viability counter screen (AID 1224834). Note: nearly all actives have a fitted effect of over 30% in size. To be noted: ERR reporter cells viability, CellTiter-Fluor, 17.5 h; series mostly up to 92.4 µM. From the text: National Center for Advancing Translational Sciences [NCATS]
NIH Chemical Genomics Center [NCGC]
U.S. Environmental Protection Agency [EPA]
National Institutes of Environmental Health Sciences [NIEHS]
National Toxicology Program [NTP]
U.S. Food and Drug Administration [FDA]
Estrogen related receptors (ERRs), the first orphan nuclear receptors discovered, play an important role in the control of cellular energy metabolism. ERRs are required for high-energy production in response to the environmental challenges. ERR-alpha was also identified as an adverse marker for breast cancer progression; ERR-alpha-positive tumors have a poor prognosis. To screen and to identify environmental compounds that perturb the ERR signaling pathways could provide valuable information for potential therapeutic or preventive measures in the treatment of metabolic disease. To differentiate true ERR antagonists or agonist from cytotoxic substances, the assay is multiplexed with cell viability assay.
Tox21 Assay Protocol Summary:
The ERR cells were dispensed at 2,000 cells/5 ul/well in 1536-well white plates using a Multidrop dispenser. After the assay plates were incubated at a 37 C/5% CO2 incubator for 6 hours, 23 nL of compounds dissolved in DMSO, positive and negative controls or DMSO only was transferred to the assay plate by a pin tool. The plates were incubated at 37 C for 17.5 hours. 1 ul/well of CellTiter-Fluor reagent was added into the assay plates using a Flying Reagent Dispenser. After 30-minute incubation at 37 C/5% CO2, the fluorescence intensity in the plates was measured using a ViewLux plate reader.
On to `Cc1oc(=O)oc1CN1CCN(c2cc3c(cc2F)c(=O)c(C(=O)O)c2n3C(C)S2)CC1` (stereo not given), for which the Potency result was “inactive”.

With `O=C(Oc1ccccc1C(=O)O)c1ccccc1O`, the Potency result was “inactive”.

Take `CCC(=O)OCCC(C)CCC=C(C)C` (stereo not given): the Potency result is “inactive”.

Consider `CCCCC[Si](OCC)(OCC)OCC`, for which the Potency result was “inactive”.

In the case of `CCOC(=O)CC#N`, the Potency entry was “inactive”.

As to `Cc1cc(C)cc([N+](=O)[O-])c1`, the Potency result was “inactive”.

Regarding `CCCCCCCC[Si](OCC)(OCC)OCC`, the Potency entry was “inactive”.

As for `C1=C\CC/C=C\CC/1`, the Potency entry was “inactive”.

For `c1ccccc1`, the Potency result is “inactive”.

As for `O=C(O)Cc1cccc(-c2cc(CCCCCCc3ccc(O[C@H]4O[C@H](CO)[C@@H](O)[C@H](O)[C@@H]4O)c(-c4cccc(CC(=O)O)c4)c3)ccc2O[C@H]2O[C@H](CO)[C@@H](O)[C@H](O)[C@@H]2O)c1`, the viability change, negative = cytotoxic was -1.71% [at 0.349 µM] (inactive).

Consider `CC(Cl)COP(=O)(OCC(C)Cl)OCC(C)Cl` (stereo not given), for which the Potency result is “inactive”.

With `F[Si-2](F)(F)(F)(F)F`, the Potency result was “inactive”.

`COc1ccc(/C=N/NC(=O)c2ccncc2)cc1OC`: the Potency result was “inactive”.

Regarding `CCCO`, the Potency entry is “inactive”.

With `NS(=O)(=O)c1ccccc1OC(F)(F)F`, the Potency entry is “inactive”.

For the compound `Cc1nc(C)nc(N2C[C@@H](C)N(c3ccnc([C@@H](C)O)n3)[C@@H](C)C2)n1`, the Potency entry is “inactive”.

Regarding `O=S(=O)(O)CCO`, the Potency entry was “inactive”.

For the compound `C[C@H](CCC(=O)O)[C@H]1CC[C@H]2[C@@H]3[C@H](O)C[C@@H]4C[C@H](O)CC[C@]4(C)[C@H]3C[C@H](O)[C@]12C`, the Potency entry is “inactive”.

Take `CCC(CO)CO`: the Potency result was “inactive”.

`COC(OC)C(C)c1ccccc1` (stereo not given): the Potency result was “inactive”.

As for `O=C1OC(=O)c2cc(Oc3ccc4c(c3)C(=O)OC4=O)ccc21`, the Potency result is “inactive”.

`Nc1ccnc(=O)[nH]1`: the Potency result is “inactive”.

`CC(=O)Nc1ncc([N+](=O)[O-])s1`: the Potency result is “inactive”.

As for `Cc1nc([N+](=O)[O-])cn1-c1ccc([N+](=O)[O-])cc1`, the Potency entry was “inactive”.

Take `CCCCC(CC)C(=O)OC(C)C` (stereo not given): the Potency result was “inactive”.

Regarding `CCC(C)(C)C1CCC(=O)CC1`, the Potency entry was “inactive”.

Regarding `Cn1c(=O)c2c(ncn2CC2OCCO2)n(C)c1=O`, the Potency result is “inactive”.

On to `CCOC(=O)CC(CC(=O)OCC)(OC(C)=O)C(=O)OCC`, for which the Potency entry is “inactive”.

Turning to `Cc1c(C(C)C)c(=O)n(-c2ccccc2)n1C`, the Potency result is “inactive”.

As for `CC(C)CCO`, the Potency result was “inactive”.

In the case of `CCN(CC)C(=O)C1CN2CCc3cc(OC)c(OC)cc3C2CC1OC(C)=O` (stereo not given), the Potency result is “inactive”.

As to `O=C(CN1CCN(Cc2ccc3c(c2)OCO3)CC1)N1c2ccccc2Sc2ccccc21`, the Potency entry is “inactive”.

For the compound `CN(C)CCOCCN(C)CCO`, the Potency entry is “inactive”.

On to `C/C=C(\C)C(=O)OCC/C=C\CC`, for which the Potency result is “inactive”.

For the compound `C=C[C@@H](C)CCC=C(C)C`, the Potency entry was “inactive”.

As to `O=C(/C=C/c1ccccc1)NCCO`, the Potency result is “inactive”.

On to `CNC(=O)C(c1ccccc1)c1ccccc1`, for which the Potency entry was “inactive”.

As to `CCCCCCCCC(=O)OCC`, the Potency result is “inactive”.

`c1ccc(CNc2ncnc3nc[nH]c23)cc1`: the Potency result was “inactive”.

For `O=C(c1ccc2c(c1)C(=O)OC2=O)c1ccc2c(c1)C(=O)OC2=O`, the Potency entry is “inactive”.
